This is part of a sample that, as a whole, favours compounds with a hit. Of some 83,000 tested, about 20% had one in any assay.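 Values shown are percent growth following 48 h exposure of cells in 96-well plates to a single concentration of compound; below 10 was considered active.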 Values without a mark were called inactive. Calls of active or inactive are those of the source.
Columns and labels:
Experiment in all cases: NCI-60 one-dose screen, 48 h (100 = growth as untreated, 0 = no growth, -100 = all killed)
Settings in all cases: 10 µM unless noted
[1] = tested on: NCI-H23 lung
[2] = tested on: NCI-H226 lung
[3] = tested on: NCI-H322M lung
[4] = tested on: HOP-62 NSCLC
[5] = tested on: NCI-H460 lung
[6] = tested on: HOP-92 NSCLC
[7] = tested on: NCI-H522 lung
[8] = tested on: A549/ATCC NSCLC
[9] = tested on: 786-0 renal
[10] = tested on: DU-145 prostate
[11] = tested on: K-562 leukemia
[12] = tested on: MALME-3M melanoma
[13] = tested on: MDA-MB-231 breast
[14] = tested on: RXF 393 renal
[15] = tested on: SF-268 CNS
[16] = tested on: SF-295 CNS
[17] = tested on: SF-539 CNS
[18] = tested on: UACC-257 melanoma
[19] = tested on: M14 melanoma
[20] = tested on: COLO 205 colon

Row | Compound | growth [1] | growth [2] | growth [3] | growth [4] | growth [5] | growth [6] | growth [7] | growth [8] | growth [9] | growth [10] | growth [11] | growth [12] | growth [13] | growth [14] | growth [15] | growth [16] | growth [17] | growth [18] | growth [19] | growth [20]
1 | CCCN1CCN(c2ccc3nc(-c4ccc5nc(-c6ccc(OCC)c(OCC)c6)[nH]c5c4)[nH]c3c2)CC1 | -53.3% (active) | -58.2% (active) | -18.7% (active) | -64.9% (active) | -80.3% (active) | 40.5% | -44.8% (active) | -50.2% (active) | -89% (active) | -64.1% (active) | -5.53% (active) | -82.4% (active) | -80.2% (active) | -92.3% (active) | 15.8% | -63.2% (active) | -87.9% (active) | -29.7% (active) | -65.7% (active) | 
2 | Nc1ccc2c(S(=O)(=O)O)ccc(S(=O)(=O)O)c2c1 | 100% | 101% | 121% | 92.3% | 101% | 89.1% | 85% | 92.6% | 97.8% | 115% | 90.6% | 109% | 111% | 114% | 102% | 105% | 88.5% | 95.3% |  | 
3 | O=c1oc2ccc(Cl)cc2cc1-c1cs/c(=N/N=C\c2ccc(Cl)cc2)n1/N=C/c1ccc(Cl)cc1 | 99.7% | 102% | 97.9% | 109% | 105% | 98% | 75.2% | 89.3% | 97.9% | 108% |  | 98.9% | 101% | 113% | 104% | 108% | 107% | 95.1% |  | 109%
4 | C[N+](C)(C)CCOC(OCC[N+](C)(C)C)(c1ccccc1)c1ccccc1 | 99.8% | 107% | 129% | 106% | 106% | 91% | 93% | 100% | 114% |  | 99% | 126% | 108% | 122% |  | 117% | 96.6% | 103% |  | 116%
5 | COc1ccc(-c2nc3ccccn3c2/C=C/C(=O)c2cc(OC)c(OC)c(OC)c2)cc1 | 45.1% | 71.7% | 73.2% | 70.8% | 34.4% | 22.7% | 26.7% | 55.8% | 63.1% | 58.1% | 49.8% | 43.3% | 42.1% | 43.9% | 38.2% | 123% | 8.84% (active) | 55.3% |  | 
6 | Nc1c(-c2nc3ccc(Br)cc3c(=O)[nH]2)nnn1-c1ccccc1 | 82.6% | 107% | 71.5% | 87% | 43.5% | 94.7% | 73.9% | 74.8% | 87.6% | 62.3% |  | 86.8% | 82.2% | 103% | 60% | 68% | 90.9% | 95.9% |  | 102%
7 | Cc1cccc(-c2cc(O)c(C(=O)N3CCOCC3)s2)c1 | 55.2% | 68% | 63.6% | 38.3% | 17.7% | 73.7% | 0.179% (active) | 37.7% | 51.4% | 60.3% |  | 52.6% | 56.7% | 62.9% | 57.1% | 37.9% | 33.6% | 52.8% |  | 94.9%
8 | CC(=O)NCC(=O)Nc1ccc(-c2nnc3ccccn23)nc1.CC(=O)NCC(=O)Nc1ccc(-c2nnc3ccccn23)nc1.[Pt+2] | 99.4% | 110% | 112% | 101% | 99.6% | 119% | 83.6% | 85% | 107% | 109% |  | 105% | 104% | 117% | 109% | 117% | 110% | 78.7% |  | 111%
9 | N#Cc1c(N)nc2c(nnn2-c2cccc(Br)c2)c1N | 89.5% | 95.7% | 97.6% | 94.8% | 97.1% | 82.2% | 86% | 92.6% | 105% | 109% |  | 115% | 89% | 111% | 97.1% | 107% | 105% | 106% |  | 105%
10 | COC(=O)c1ccc(CSc2nnc(-c3ccncc3)o2)cc1 | 105% | 102% | 93.4% | 92.4% | 108% | 108% | 86.3% | 99.9% | 100% | 114% | 93.9% | 103% | 106% | 122% | 101% | 109% | 98.7% | 99% | 102% | 
11 | CCCCCCCCc1cc[n+](CC(=O)c2ccc(Br)cc2)cc1 | 49.5% | 53.6% | 96.2% | 8% (active) | -84.9% (active) | 24.1% | -91.5% (active) | -84.1% (active) | 16.6% | 37% |  | -25.4% (active) | 13.8% | -24% (active) | 52.5% | 34% |  | -61.2% (active) |  | -89.6% (active)
12 | CN1CCN(C2=C(Cl)C(=O)c3ccccc3C2=O)CC1 | 55.5% | 94.2% | 97.4% | 94.9% | 92.3% | 102% | 25.1% | 81.4% | 84.7% |  | 23.1% | 4.5% (active) | 41.6% | 101% |  | 84.1% | 105% | 56.5% |  | 81.4%
13 | O=C(Nc1ccccc1)c1sc(-c2cccc(C(F)(F)F)c2)cc1O | 54.1% | 80.1% | 77.1% | 79.5% | 49.4% | -7.04% (active) | 39.6% | 64.2% | 89.6% | 82.4% |  | 81.4% | 91.9% | 102% | 82.8% | 82.9% | 42.2% | 46.9% |  | 107%
14 | Cc1cc(Cc2cc(C)cc(C(C)(C)C)c2O)c(O)c(C(C)(C)C)c1 | 23.3% | 58.3% | 75.7% | 68.3% | 8.85% (active) | 18.5% | 29.9% | 27.3% | 57% | 43.5% | 13% | 67.1% | 57.2% | 40.9% | 49.2% | 6.54% (active) | 62.4% | 59.8% |  | 
15 | COc1ccc(-c2cn(-c3cccc(C(=O)/C=C/c4cc(OC)c(OC)c(OC)c4)c3)c(=O)[nH]2)cc1 | -2.28% (active) | 32.9% | 106% | 229% | -44.1% (active) | -3.4% (active) | -38.7% (active) | 46.4% | -89.4% (active) | 1.51% (active) | 0.142% (active) | 66.2% | 19.4% | -52.8% (active) | 20.1% | 26.4% | -89.1% (active) | 22.8% |  | 
16 | CCc1cc(Cc2cc(CC)cc(C(C)(C)C)c2O)c(O)c(C(C)(C)C)c1 | 17.5% | 48.6% | 50% | 34.7% | 4.34% (active) | -22.6% (active) | 22.2% | 23.8% | 23.6% | 43.1% | 8.51% (active) | 19.5% | 13.8% | 5.58% (active) | 37.6% | -2.11% (active) | 39.6% | 46.7% |  | 
17 | Cc1cc(C)on1 | 109% | 103% | 111% | 111% | 116% | 89.3% | 107% | 97.9% | 101% |  | 102% | 112% | 104% | 101% |  | 115% | 103% | 91.6% |  | 112%
18 | Cn1ccc(Cc2cnc(N)s2)n1 | 101% | 98.8% | 102% | 100% | 106% | 98.1% | 84.3% | 84.3% | 101% | 110% |  | 100% | 104% | 107% | 100% | 107% | 99.5% | 81.7% |  | 105%
19 | CC(=O)c1sc(-c2ccccc2)cc1N | 101% | 96.6% | 96.9% | 94.4% | 102% | 97.7% | 72.5% | 76% | 92.7% | 102% |  | 112% | 99.6% | 107% | 104% | 99.7% | 97.1% | 90.6% |  | 109%
20 | CNC(=O)c1cc(Oc2ccc3nc(NC(=O)Nc4cc(C(F)(F)F)cc(C(F)(F)F)c4)sc3c2)ccn1 | -67.9% (active) | -13.7% (active) | -46.6% (active) | -70.5% (active) | -57.5% (active) | -54.6% (active) | -71.9% (active) | -71.4% (active) | -64% (active) | -39.6% (active) | -2.97% (active) | -57.5% (active) | -53.1% (active) | -24.5% (active) | -25.6% (active) | -81.9% (active) | -80% (active) | -50.8% (active) | -39% (active) | 
21 | CCCCOc1ccc(NC(=O)n2nc(N=NN(C)C)c3ccc(Cl)cc32)cc1 | 94.2% | 96.3% | 99.4% | 88.3% | 110% | 93% | 90.1% | 111% | 109% | 106% | 93.7% | 122% | 104% | 112% | 102% | 101% | 104% | 125% | 89.4% | 
22 | O=S(=O)(Cc1ccccc1)c1nc2ccccc2s1 | 56.3% | 82.9% | 93.8% | 105% | 103% | 33.7% | 13.2% | 98.4% | 88.9% | 86.7% | 13.5% | 73.6% | 85.1% | 109% | 79% | 109% | 92% | 78.7% | 18.3% | 

— PubChem BioAssay (NCI)
